Here are results for eleven compounds from PubChem BioAssay (NCI).

What all share (test): NCI-60 one-dose screen, 48 h (100 = growth as untreated, 0 = no growth, -100 = all killed)
Common to all, as to details: 10 µM unless noted

Experiment [1] concerns SK-MEL-2 melanoma.
The subject of experiment [2] is EKVX NSCLC.
The test system of experiment [3] is SN12C renal.
Experiment [4] concerns UO-31 renal.
The subject of experiment [5] is TK-10 renal.
The subject of experiment [6] is ACHN renal.
For experiment [7], the system named is CAKI-1 renal.
Experiment [8] has as its system A498 renal.
The subject of experiment [9] is CCRF-CEM leukemia.
Experiment [10] deals with MOLT-4 leukemia.

This is part of a sample that, as a whole, favours compounds with a hit. Of some 83,000 tested, about 20% had one in any assay.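 Cell lines were cultured in 96-well plates, exposed to a single compound concentration, and assessed for percent growth 48 hours later.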 Values without a mark were called inactive. Calls of active or inactive are those of the source. The calls were made as follows: active = growth percent below 10; inactive = the rest.

For the compound `CCCCc1c(Nn2cnnn2)no[n+]1[O-]`, the growth is 80.1% in experiment [1]; 54.2% in experiment [2]; 42.4% in experiment [3]; 28.4% in experiment [4]; 96.5% in experiment [5]; 54.9% in experiment [6]. The growth in [7] is 39.5%; in [8], 79.2%; in [9] it was 31.6%; in experiment [10], 23%.
As for `CCOc1ccc(-c2c(C#N)c(-c3ccc(Cl)cc3)nc3n[nH]c(-c4ccc(Cl)cc4)c23)cc1OC`, the growth in experiment [1] is 64%; in experiment [2], 26.6%; in [3], 69.2%; in experiment [4], 33.2%; in experiment [5], 90%; in experiment [6] it was 53.4%. Further, the growth is 53.1% in [7], 114% in experiment [8], 33.7% in experiment [9] and -3.16% (active) in experiment [10].
As for `CC(=O)Nc1ccc(-c2cn(-c3cccc(C(=O)Nc4ccc(N5CCN(C)CC5)cc4)c3)nn2)cn1`, the growth in experiment [1] is 92.5%; in experiment [2], 80.9%; in experiment [3], 80.1%; in experiment [4], 100%; in [5], 86.5%; in [6], 88.1%. Also, the growth is 98.2% in [7], 160% in experiment [8], 40% in experiment [9] and 59.8% in experiment [10].
Take `C#CCOc1cc(N(CC)CC)ccc1C(C(=O)NC(C)(C)C)N(C(=O)C1CCc2cc(F)ccc2O1)c1ccc(F)cc1` (stereo not given): the growth was -24.7% (active) in experiment [1]; 37.8% in experiment [2]; 48.9% in [3]; 30.4% in [4]; 68.7% in [5]; 33.5% in [6]. Besides, the growth in [7] is 30.7%; in experiment [8], 78.5%; in experiment [9] it was 40.4%; in experiment [10], 9.55% (active).
`COc1ccc(-c2nc3cc(C)ccc3n2CC(=O)N=Nc2c(O)[nH]c3ccc(OC)cc23)cc1`: the growth in experiment [1] was -14% (active); in [2], -25.5% (active); in experiment [3] it was -95.1% (active); in [4] it was -29.4% (active); in [5] it was -3.46% (active); in [6], -73.9% (active). Moreover, the growth in [7] was -51.3% (active); in experiment [8], 52.3%; in experiment [9], 38.5%; in experiment [10], -46.2% (active).
For `CC1=C(C#N)C2=NNCC(c3ccccc3)=NN2C(c2ccccc2)=C1`, the growth in experiment [1] is 113%; in experiment [2] it was 99.7%; in [3] it was 105%; in experiment [4], 91.2%; in experiment [5], 103%; in [6], 110%. The growth was 99.8% in experiment [7], 132% in experiment [8], 110% in [9] and 114% in experiment [10].
Take `C=C1CC[C@@H]2[C@]3(C)COC(c4cn[nH]c4-c4cccc(Br)c4)O[C@@H]3CC[C@@]2(C)[C@@H]1C/C=C1/C(=O)OCC1O` (stereo not given in full): the growth is -69.8% (active) in [1]; -62.3% (active) in experiment [2]; -77.7% (active) in [3]; -100% (active) in [4]; -59.7% (active) in experiment [5]; -100% (active) in experiment [6]. Further, the growth in experiment [7] was -39.3% (active); in experiment [8], -93.7% (active); in experiment [9], -15.6% (active); in [10], 12.2%.
Consider `CN(C)CCn1c2ccccc2c2nc3ccc([N+](=O)[O-])cc3nc21`, for which the growth in [1] was -10.6% (active); in experiment [2], 17.3%; in [3], -9.41% (active); in experiment [4], -47.6% (active); in experiment [5], -1.22% (active); in experiment [6], -40.8% (active). Besides, the growth is -23.8% (active) in experiment [7], -41.7% (active) in experiment [8], 17.6% in [9] and 8.56% (active) in experiment [10].
Take `Cc1ccccc1[C@H]1C(C(=O)c2ccc(Cl)cc2)C2(N[C@@H]1c1ccccc1)C(=O)Nc1ccccc12` (stereo not given in full): the growth in experiment [1] is -76.3% (active); in experiment [2], -15.6% (active); in experiment [3] it was -94.9% (active); in experiment [4], 0.424% (active); in experiment [5], -8.15% (active); in [6] it was -13.9% (active). The growth in experiment [7] is 3.96% (active); in [8], -8.76% (active); in experiment [9] it was -13.8% (active); in experiment [10], -18% (active).
Consider `Cc1ncsc1-c1ccc(CNC(=O)[C@@H]2C[C@@H](O)CN2C(=O)[C@@H](NC(=O)C2(F)CC2)C(C)(C)C)c(OCCOCCOCCOCCOc2nc(Nc3cc(S(C)(=O)=O)ccc3N[C@@H](c3cccc4c3OC(F)(F)O4)c3ncccc3Cl)nc(N3CCNCC3)n2)c1`, for which the growth in experiment [1] is 112%; in experiment [2], 80.8%; in experiment [3], 80.9%; in experiment [4], 98.5%; in [5] it was 109%; in experiment [6] it was 98.9%. The growth in experiment [7] was 101%; in experiment [8], 116%; in experiment [9], -9.39% (active); in experiment [10], -5.45% (active).
`S=C(Nc1ccc(OCc2nc3ccccc3[nH]2)cc1)NC1CCCCC1`: the growth was 123% in experiment [1]; 104% in [2]; 87.8% in experiment [3]; 96.8% in experiment [4]; 130% in experiment [5]; 101% in [6]. The growth in experiment [7] is 100%; in [8], 150%; in experiment [9] it was 95%; in [10], 98.3%.
